Bioassay records (PubChem)
In the library only some 2.2% were active in any assay of this set; here they are far more common.
HTR2A ag – agonists of mouse serotonin 5-HT2A receptor (HTR2A) | P35363 | CHO-K1 mHTR2A beta-arrestin complementation, luminescence; percent of 30 µM serotonin response | activation, % at 7.6 µM | hit rate 0.66% among 360,000 | AID 624169;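 active means activation above a run cutoff, the mean activation of all tested compounds plus 3 SD, cut at about 14% in these data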
Target sequence (P35363 whole entry, looked up): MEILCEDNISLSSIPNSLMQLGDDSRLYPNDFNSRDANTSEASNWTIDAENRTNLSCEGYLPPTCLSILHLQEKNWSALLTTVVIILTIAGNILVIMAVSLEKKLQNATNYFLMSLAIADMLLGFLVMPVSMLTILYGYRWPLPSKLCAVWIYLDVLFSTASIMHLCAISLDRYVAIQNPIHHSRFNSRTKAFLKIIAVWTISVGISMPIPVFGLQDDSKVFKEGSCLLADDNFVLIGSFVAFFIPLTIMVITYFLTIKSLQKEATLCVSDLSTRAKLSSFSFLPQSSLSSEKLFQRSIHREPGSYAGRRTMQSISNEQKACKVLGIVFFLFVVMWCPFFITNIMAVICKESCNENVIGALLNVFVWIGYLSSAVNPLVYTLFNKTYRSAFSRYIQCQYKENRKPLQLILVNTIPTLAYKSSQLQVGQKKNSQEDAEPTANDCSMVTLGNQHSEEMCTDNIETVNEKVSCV
MEX-5 binding – C. elegans MEX-5 TCR-2 RNA binding activity | Q9XUB2 | MEX-5/FITC-TCR2 RNA binding, fluorescence polarization; stronger effect = lower value | activity score (negative = inhibition of binding), % at 10 µM | hit rate 0.38% among 300,000;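 active means inhibition past about -25% in most replicates, and total fluorescence under double the plate's negative control median, limit read from the data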
V-ATPase pHluor – yeast V-ATPase proton transport regulation by pHLuorin; hit rate 0.37% among 350,000; response, % at 10 µM; S. cerevisiae, pHLuorin cytosolic pH fluorescence; in the data active means response mostly above about 7.3%, no sharp cut-off; inactive means mostly below about 5.4%; further: actives read high
Exocytosis inh – lytic granule exocytosis inhibition. TALL-104 LAMP-1 surface exposure, flow cytometry; cells stimulated with thapsigargin and PMA. inhibition, % at 10 µM. hit rate 0.66% among 360,000;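 active means inhibition above about 55%, limit read from the data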
JMJD2C inh – blocks human GASC-1 demethylase activity. Q9H3R0. GST-JMJD2C(1-420) H3K9me3 demethylation, DELFIA europium. inhibition, % at 2.35 µM. hit rate 0.069% among 330,000. AID 2099;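 active means more than half of a compound's replicate wells show inhibition beyond 50%, single wells judged on their own value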;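 further: signal counts dimethyl H3K9 product captured on neutravidin plate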
VLA-4 inh – inhibition in a human VLA-4 binding assay; P13612; VLA-4 expressing cells, ligand binding flow cytometry; inhibition, % (about 7 µM as worked out from the volumes in the protocol); hit rate 0.2% among 330,000; AID 2557; in the data active means inhibition above about 50%
OPRM1 ag – OPRM1 agonism in mouse HTR2A counterscreen; shares compounds with HTR2A ag; U2OS OPRM1 beta-arrestin PathHunter, luminescence; DMSO 0%, DAMGO 9.3 µM 100%; activation, % at 9.3 µM; hit rate 5.3% among 2,300;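 active means mean activation above the mean of DMSO-only wells plus 3 SD, cut at about 0.5% in these data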
HTR2A ag conf – confirmation of mouse HTR2A serotonin receptor agonists; AID 624381; CHO-K1 PathHunter beta-arrestin recruitment, luminescence; DMSO 0%, 30 µM serotonin 100%; hit rate 19% among 2,300; shares compounds with HTR2A ag; activation, % at 7.6 µM;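 active means mean activation across triplicates above the hit threshold derived in the original primary screen, cut at about 15% in these data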
Large screens that a line does not name were inactive (follow-up assays come after a bar, where shown).

COc1ccc(CN2CCN(C(=O)c3ccco3)CC2)cc1OC	HTR2A ag 32 | OPRM1 ag inactive | HTR2A ag conf 82
Cc1ccc(C2CC(c3ccco3)n3ncnc3N2)cc1 (stereo not given)	none
CS(=O)(=O)c1ccc(Cl)c(NC(=O)CN2CCN(S(=O)(=O)/C=C/c3ccccc3)CC2)c1	none (no result: MEX-5 binding, JMJD2C inh, VLA-4 inh)
COCC(C)n1c(C)cc(C(=O)COC(=O)c2cnc(Cl)c(Cl)c2)c1C (stereo not given)	HTR2A ag 15 (no result: MEX-5 binding) | OPRM1 ag inactive | HTR2A ag conf inactive
COCCN=c1scc(-c2ccco2)n1/N=C/c1ccc(O)c(O)c1O	HTR2A ag 28 (no result: MEX-5 binding, JMJD2C inh) | OPRM1 ag inactive | HTR2A ag conf 72
CCc1nc2c(OCc3cc(Cl)cc(Cl)c3)cccn2c1N(C)C(=O)Nc1ccccc1OC	none (no result: MEX-5 binding, V-ATPase pHluor, JMJD2C inh, VLA-4 inh)
CCC12CC1(C(=O)OC)C(=O)N1CCc3c([nH]c4ccccc34)C12 (stereo not given)	HTR2A ag 36.8 (no result: MEX-5 binding, V-ATPase pHluor, JMJD2C inh, VLA-4 inh) | OPRM1 ag inactive | HTR2A ag conf 28.3
Nc1ncnc2c1ncn2[C@@H]1O[C@H](CNC(=O)[C@H]2CCC(=O)N2)[C@@H](O)[C@H]1O	none (no result: MEX-5 binding, JMJD2C inh, VLA-4 inh)
COc1ccc(Cl)cc1NC(=O)C1CCCN(c2ncnc3c2nc2n3CCCCC2)C1 (stereo not given)	none
CC(=O)N1CCOc2cc(S(=O)(=O)N3CCN(c4ccccc4)CC3)c(Cl)cc21	HTR2A ag 24.7 | OPRM1 ag inactive | HTR2A ag conf inactive
O=C(O)CSc1nnnn1C1CCCCC1	none
Cc1ccc2[nH]c(=O)c(CN(CCO)C(=O)N(C)C)cc2c1	HTR2A ag 21.7 | OPRM1 ag inactive | HTR2A ag conf inactive
COc1cccc(NC(=O)CN(C)C(=O)CN2C(=O)c3ccc([N+](=O)[O-])cc3C2=O)c1	none
O=C(Nc1oc2ccccc2c(=O)c1-c1ccc2c(c1)OCO2)c1ccco1	HTR2A ag 14.5 (no result: MEX-5 binding, V-ATPase pHluor, JMJD2C inh, VLA-4 inh) | OPRM1 ag inactive | HTR2A ag conf inactive
Cc1ccccc1C(=O)c1cccn1CC(=O)NCc1ccccc1Cl	HTR2A ag 26.3 | OPRM1 ag inactive | HTR2A ag conf inactive
O=C(CN1C(=O)NC(c2ccccc2)(c2ccccc2)C1=O)NCc1ccco1	HTR2A ag 15 (no result: MEX-5 binding) | OPRM1 ag inactive | HTR2A ag conf inactive
Nc1ccc(-c2nc3ccccc3o2)cc1	none
CN1CCC(N(C)C(=O)c2ccc(Cl)c(S(=O)(=O)Nc3cc(Cl)ccc3Cl)c2)CC1	none (no result: MEX-5 binding)
Cc1ccc(NC(=O)CSCC(=O)N(C)CCOc2ccc(Cl)cc2)cc1	none (no result: MEX-5 binding, JMJD2C inh, VLA-4 inh)
O=C(NC1CCS(=O)(=O)C1)C1CCCC1 (stereo not given)	none
COc1ccc2oc(=O)c(C(=O)Nc3ccccc3O)cc2c1	none
CCO[C@H]1OC(C(=O)O)=C[C@@H](c2ccccc2)[C@@H]1CCCO	HTR2A ag 15 | OPRM1 ag inactive | HTR2A ag conf inactive
CC(=O)NCCNC(=O)C1(C)Cc2c(-c3ccc(C(N)=O)cc3)ccnc2O1 (stereo not given)	HTR2A ag 23.6 (no result: MEX-5 binding, V-ATPase pHluor, JMJD2C inh, VLA-4 inh) | OPRM1 ag inactive | HTR2A ag conf inactive
O=C(C1CC(=O)N(c2ccc3c(c2)OCCO3)C1)N1CCN(S(=O)(=O)c2ccccc2F)CC1 (stereo not given)	HTR2A ag 18.1 (no result: MEX-5 binding, JMJD2C inh, VLA-4 inh) | OPRM1 ag inactive | HTR2A ag conf inactive
COCCC(=O)N1CCc2ccc(NC(=O)c3ccc(C(F)(F)F)cc3)cc2C1	HTR2A ag 31.6 | OPRM1 ag 1.2 | HTR2A ag conf inactive
CN1CCc2cccc3c2C1Cc1ccc(O)c(O)c1-3 (stereo not given)	HTR2A ag 44, MEX-5 binding -83 | OPRM1 ag 0.6 | HTR2A ag conf 135
Cn1c(NCc2ccccc2Cl)nc2ccccc21	HTR2A ag 19.8 | OPRM1 ag inactive | HTR2A ag conf inactive
CCOc1ccc(CCNC(=O)c2cccc(NC3=NC4CS(=O)(=O)CC4S3)c2)cc1 (stereo not given)	HTR2A ag 18 | OPRM1 ag inactive | HTR2A ag conf inactive
Cc1ccccc1OCC(=O)Nc1cccc(S(=O)(=O)NC2=NCCC2)c1	HTR2A ag 15.7 (no result: MEX-5 binding) | OPRM1 ag inactive | HTR2A ag conf inactive
Cc1noc(C)c1S(=O)(=O)Nc1ccc2c(c1)C(=O)N([C@H](C)CO)C[C@H](C)[C@@H](CN(C)C(=O)NC1CCCCC1)O2	HTR2A ag 14.9 (no result: MEX-5 binding) | OPRM1 ag inactive | HTR2A ag conf inactive
C=C(C)c1cccc(C(C)(C)NC(=O)Nc2ccc(C)cn2)c1	HTR2A ag 15 | OPRM1 ag inactive | HTR2A ag conf 32
Cn1cccc1C(=O)OCC(=O)NC(=O)c1ccc(Cl)cc1	none (no result: MEX-5 binding)
CCc1c(C)nc(SCC(=O)Nc2ccc(Br)cc2)[nH]c1=O	none
COc1ccc(/C(O)=C2/C(=O)C(=O)N(CCCN3CCOCC3)C2c2ccc(C(C)C)cc2)cc1 (stereo not given)	HTR2A ag 15 | OPRM1 ag inactive | HTR2A ag conf inactive
COc1cc(C)c(S(=O)(=O)NCc2ccc3c(c2)OCO3)cc1C	HTR2A ag 29.2 | OPRM1 ag inactive | HTR2A ag conf inactive
O=C(COC(=O)c1ccc2c(c1)OCO2)NCc1ccc2c(c1)OCO2	none
COc1ccc(CC(=O)OCC(=O)Nc2ncc(Cl)c(C)c2Cl)cc1	HTR2A ag 14.6 (no result: MEX-5 binding, JMJD2C inh, VLA-4 inh) | OPRM1 ag inactive | HTR2A ag conf inactive
CN(CC(=O)Nc1ccc(Cl)cc1)CC(=O)Nc1cccc(Br)c1	none
CC(O)(c1cccnc1)c1nc(-c2cc(F)cc(F)c2)cs1 (stereo not given)	none (no result: MEX-5 binding, V-ATPase pHluor, JMJD2C inh, VLA-4 inh)
O=C(NCc1ccc(F)cc1)c1cc(C2CCCCN2C(=O)c2ccc(Cl)cc2)on1 (stereo not given)	HTR2A ag 15.1 (no result: MEX-5 binding, V-ATPase pHluor, JMJD2C inh, VLA-4 inh) | OPRM1 ag inactive | HTR2A ag conf inactive
COc1cc(OC)c(NC(=O)C2CCCO2)cc1Cl (stereo not given)	HTR2A ag 16 | OPRM1 ag inactive | HTR2A ag conf inactive
Cn1cc(CN2CCCC(CO)(Cc3cccc(Cl)c3)C2)cn1 (stereo not given)	none
CCCCN1C(=O)CC(SC2CC(=O)N(CCCC)C2=O)C1=O (stereo not given)	none (no result: MEX-5 binding, JMJD2C inh, VLA-4 inh)
COc1ccc(-c2cc3nc(C)c(CCC(=O)NCc4ccco4)c(C)n3n2)c(OC)c1	none
CC(C(=O)OCC(=O)Nc1ccccc1OC(F)F)N1C(=O)C2CC=CCC2C1=O (stereo not given)	none (no result: MEX-5 binding, JMJD2C inh, VLA-4 inh)
